G9a block – qHTS Assay for Inhibitors of Histone Lysine Methyltransferase G9a | G9a H3K9 monomethylation, AlphaScreen, 2 h | 350,000 tested, 8.8% active | Potency, µM (series often up to 102 µM), for inactives: top-dose activity, negative = inhibition, usual class: inhibitors | Histone-lysine N-methyltransferase EHMT2 (Homo sapiens), Q96KQ7; also: % is scaled to controls: 0 for no effect and ±100 for the full control effect; nearly all actives have a fitted effect of over 75% in size
Target sequence (Q96KQ7 913-1193 limits assumed): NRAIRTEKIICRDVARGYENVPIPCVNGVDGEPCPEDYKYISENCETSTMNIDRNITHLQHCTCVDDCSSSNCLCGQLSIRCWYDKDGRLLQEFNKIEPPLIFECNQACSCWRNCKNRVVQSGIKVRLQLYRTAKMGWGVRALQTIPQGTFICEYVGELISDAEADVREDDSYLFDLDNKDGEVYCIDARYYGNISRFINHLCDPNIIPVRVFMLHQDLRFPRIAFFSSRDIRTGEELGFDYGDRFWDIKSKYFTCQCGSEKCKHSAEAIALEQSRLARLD
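Readings reflect AlphaScreen signal from monomethyl-H3K9 antibody detection. HMT at 20 nM; substrate b-H3K9 500 nM; cofactor SAM 20 uM; 2 h RT reaction; compounds tested as titrations in qHTS with 15 min preincubation.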
BAZ2B inh – qHTS Assay for Inhibitors of BAZ2B; Bromodomain adjacent to zinc finger domain protein 2B (Homo sapiens), Q9UIF8; AlphaScreen BAZ2B-H3K14Ac peptide displacement; Potency, µM (titrated, usually from 114 µM), for inactives: top-dose activity change, negative = inhibition, most hits filed as inhibitors; 360,000 tested, 4.4% active; AID 504333, 2011; also: % is scaled to controls: 0 for no effect and ±100 for the full control effect; nearly all actives have a fitted effect of over 60% in size
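BAZ2B (50 nM) with biotin-H3(5-23)K14Ac peptide (50 nM) in PBS pH 7.4, 0.01% Tween-20, preformed 30 min, then compound 30 min at room temperature; top concentration 110uM. AlphaScreen streptavidin donor/nickel chelate acceptor beads (10 ug/mL final), 20 min dark, signal read.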
GLS inhibitor – qHTS for Inhibitors of Glutaminase (GLS); 410,000 tested, 0.21% active; GLS enzymatic activity, qHTS titration; Potency, µM (top dose mostly 45.5 µM), for the others: top-dose activity change, negative = inhibition, hits mostly inhibitors; Glutaminase kidney isoform, mitochondrial (Homo sapiens), O94925; also: % is scaled to controls: 0 for no effect and ±100 for the full control effect
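Coupled fluorescence readout: glutamate oxidase/HRP/Amplex Red detect glutamate formed by hKGA from L-glutamine (1 mM solution added). Buffer 45 mM KH2PO4 pH 8.2, 0.02% Tween-20; reads at t0 and 30 min RT.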
HP1b chromo inh – HTS for Inhibitors of HP1-beta Chromodomain Interactions with Methylated Histone Tails; AlphaScreen HP1-beta / biotin-H3K9me3 peptide binding; Potency, µM (doses to about 114 µM), for inactives: top-dose activity change, negative = inhibition, actives largely listed as inhibitors; 390,000 tested, 0.56% active; also: nearly all actives have a fitted effect of over 70% in size
Target sequence (P83916 whole entry, looked up): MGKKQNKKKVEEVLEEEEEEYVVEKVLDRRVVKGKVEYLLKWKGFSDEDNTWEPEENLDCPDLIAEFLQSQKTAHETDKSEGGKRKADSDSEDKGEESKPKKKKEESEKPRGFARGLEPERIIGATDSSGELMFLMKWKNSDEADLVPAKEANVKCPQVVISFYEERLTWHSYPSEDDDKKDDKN
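AlphaScreen: HP1-beta (50 nM) preformed 30 min with biotin-H3(1-18)K9me3 peptide (50 nM) in PBS pH 7.4, 0.01% Tween-20. Compound added for 30 min at RT, then streptavidin donor/nickel chelate acceptor beads (10 ug/mL) for 30 min.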
JMJD2A Tudor inh – qHTS Assay for Inhibitors of JMJD2A-Tudor Domain. AlphaScreen JMJD2A-Tudor / H3K4me3 peptide binding. Potency, µM (series often up to 114 µM), without a hit: at the top dose activity change, negative = inhibition, actives largely listed as inhibitors. AID 504339, 2011. 390,000 tested, 4.4% active. Lysine-specific demethylase 4A (Homo sapiens), O75164; also: % is scaled to controls: 0 for no effect and ±100 for the full control effect; nearly all actives have a fitted effect of over 50% in size
Numbers without * were called inactive; u = inconclusive; x = no result shown; ! = not active in a repeat; [ ] = dose if it differs, or a comment. Rows were chosen to be rich in hits. Some 10% of all compounds tested hit in one or more screens of this group. Calls follow the shape of the dose curve; as a rule, active = well fitted curve in the direction sought with a large enough effect; inconclusive = small, poorly fitted or top-dose-only effect, or another doubt; inactive = no such curve, though single readings can be large; an effect the other way counts as inactive or inconclusive. Potency is read from the fitted curve at half-maximal effect.

SMILES | G9a block | BAZ2B inh | GLS inhibitor | HP1b chromo inh | JMJD2A Tudor inh
COc1ccc(S(=O)(=O)N2CCCOC2CNC(=O)C(=O)NCCc2ccco2)cc1 (stereo unspecified) | x | -36.9% | 3.0% | -7.4% | -26.9%
O=C(/C=C/c1ccccc1)CCN1CCOCC1 | x | x | -3.4% | -23.8% | 89.1µM*
CCOc1[nH]n(-c2ccccc2)c(=O)c1C=Nc1ccc(Cl)cc1 | -43.5%[12.7 µM] | u | 2.7% | -31.2% | u
CCC[n+]1c2ccccc2cc2ccccc21 | 3.55µM* | 44.7µM* | u | -34.0% | 20µM*
CC(=O)N1CCc2ccc(C(=O)CN3CCN(c4cccc(C)c4C)CC3)cc21 | u | -9.5% | x | x | x
COc1ccc2cc1Oc1cc3c(cc1OC)CC[N+](C)(C)C3Cc1ccc(cc1)Oc1c(OC)c(OC)cc3c1C(C2)[N+](C)(C)CC3 (stereo unspecified) | u | x | -1.7% | x | x
COC(=O)C1=C(C)Nc2[nH]c(=S)[nH]c(=O)c2C1c1ccc(O)cc1 (stereo unspecified) | 8.91µM* | -18.1% | 12.8% | 26.9% | u
COCCn1c(=O)cnc2cnc(OC)nc21 | -1.1%[0.501 µM] | x | x | x | x
CC1CC=CC2C1C(=O)N(Cc1ccccc1)C2c1ccc(C(F)(F)F)cc1 (stereo unspecified) | x | x | x | 60.1% | 6.2%
COc1ccccc1C(=O)Nc1c(C(=O)N(CCN(C)C)Cc2ccco2)oc2ccccc12 | 39.8µM*! | u | 12.7% | -23.8%[57 µM] | 44.7µM*
CCCCOc1ccc(C(=O)NCC(=O)N(C)CC(=O)Nc2ccc(N3CCOCC3)cc2)cc1 | 25.1µM* | -1.5% | 26.5% | -11.3% | -30.8%
COc1ccc(CC(=O)Nc2sc3c(c2C(=O)Nc2ccc(C)cc2)CCCCC3)cc1 | 10µM* | 56.2µM* | -13.9% | 4.6% | 56.2µM*
Cc1nn(-c2ccccc2)c(Cl)c1/C=N/Nc1nc2ccccc2n1C | 50.1µM* | -37.8% | -2.3% | 26.4% | -34.3%
Cc1cc(OCC(=O)NC(C)C)cc(C)c1Cl | -7.9%[59 µM] | 1.1% | -3.0% | 77.0% | -1.4%
Cc1cc(C)nc(NCC(O)CNc2ccccc2Cl)n1 (stereo unspecified) | 7.08µM* | -32.0% | 17.3% | 13.8% | 56.2µM*
CCc1ccc(N2CC(c3nnc(NC(=O)c4ccco4)s3)CC2=O)cc1 (stereo unspecified) | 14.1µM* | -18.9% | 2.1% | 10.6% | -14.2%
CN(Cc1ccccc1)CC(O)COc1ccc(CNCc2nccn2C)cc1 (stereo unspecified) | x | 56.2µM* | 2.8% | 14.3% | -15.0%[11.4 µM]
CC(C)C[C@H](NC(=O)c1nc[nH]c1C(=O)N[C@@H](CC(C)C)C(=O)OCc1ccccc1)C(=O)OCc1ccccc1 | x | -2.3% | -6.7% | 41.7% | -24.3%
CCc1nnc(NC(=O)c2sc3nc4c(cc3c2N)CCCCCC4)s1 | 44.7µM* | -11.6% | -6.4% | -3.5% | -24.8%
CC(/C=C1\SC(=S)N(NS(=O)(=O)c2ccccc2)C1=O)=C\c1ccccc1 | 15.8µM* | 44.7µM* | 0.0% | -20.0% | u
O=C(CCCc1c[nH]c2ccccc12)Nc1ncccc1O | 5.8% | 56.2µM* | 16.9% | 14.3% | -28.0%
COc1ccc(-n2c(Cc3cccn3C)nnc2SCC(=O)NC2CCCCC2)cc1 | u | -36.5% | -0.2% | -0.5% | -12.1%
COCCOCC(O)CN1CCN(c2ccc(C)cc2)CC1 (stereo unspecified) | 4.47µM* | x | 30.3% | -37.8% | u
CN1CCN(C(=S)Nc2ccc(S(N)(=O)=O)cc2)CC1 | 39.8µM* | -19.0% | 10.9% | 32.9% | 5.8%
S=C(NCC1CCCO1)c1ccc(Br)cc1 (stereo unspecified) | 8.91µM* | -3.7% | 19.5% | u | -33.8%
SMILES | G9a block | BAZ2B inh | GLS inhibitor | HP1b chromo inh | JMJD2A Tudor inh
CCC(=O)Oc1ccc(C/C(=N\O)c2ccc(O)cc2O)o1 | 12.6µM* | u | u | 16.9% | u
CCCCNc1cc(NC(C)=O)cc2cc(OC)c(OC)cc12 | 44.7µM* | -35.8% | -1.9% | -15.1% | u
O=C(CCNC(=O)N1CC(=O)Nc2ccccc21)NCc1ccccc1 | x | x | -0.4% | x | x
COc1ccc(N=NC2=C(O)CC(C)(C)CC2=O)c(OC)c1 | 28.2µM* | u | 84.9% | -19.3% | -33.6%
Cc1ccc(OCCCC(=O)Nc2sc3c(c2C(N)=O)CCCC3)cc1 | u | -3.7% | -2.8% | -4.3% | -23.9%
Cc1c(NC(=O)c2c(NC(=O)CNC3CC3)sc3c2CCCC3)c(=O)n(-c2ccccc2)n1C | u | u | 12.8% | 0.2% | 56.2µM*
C[n+]1nc(Nc2ccccc2)sc1-c1ccc(C(=O)O)cc1 | -4.8%[12.7 µM] | 0.4% | x | x | x
O=C1N/C(=N/Nc2ccccc2)S/C1=C\c1ccccc1 | 7.94µM* | 39.8µM* | 12.6% | u | 44.7µM*
CN1OC[C@@H]2CN(C(=O)NC3CCCCC3)[C@H](c3ccc(N4CCCCC4)cc3)C[C@@H]21 | x | x | 36.8% | x | x
CCOc1cccc(-c2nnc3sc(-c4ccc(C)cc4)nn23)c1 | 14.0% | 23.6% | x | x | x
CCOC(=O)N(C)c1c(CC)nc2c(OCc3ccccc3)cccn12 | x | x | 3.9% | x | x
